# High-throughput results deposited in PubChem by The Scripps Research Institute Molecular Screening Center.
# LEDGF integ inh: blockers of LEDGF/p75-dependent integrase strand transfer – biochemical, TR-FRET, high throughput, primary screen; HIV-1 integrase (with human LEDGF/p75); TR-FRET IN-LEDGF/p75 DNA integration, Eu/Cy5; inhibition, % at 3.7 µM; 0.64% of 370,000 active; AID 743269, 2014;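 active means inhibition above the screen-wide mean plus 3 SD, cut at about 13% in these data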;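 further: signal is the Cy5 over europium emission ratio at 671 and 618 nm; 0% = plate median of compound wells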
# UHRF1 MBD2 ctr: UHRF1 methylated DNA binding inhibitors, primary screen, counter-screen for MBD2 inhibitor project, biochemical, TR-FRET, human UHRF1, single concentration; E3 ubiquitin-protein ligase UHRF1 (Homo sapiens), Q96T88; UHRF1 binding to methylated oligo; inhibition, % at 4.4 µM; 0.75% of 370,000 active; AID 687016, 2013; in the data active means inhibition above about 21%;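 further: UHRF1 SRA domain binding a hemimethylated CpG hairpin DNA probe; 0% = median of test compound wells and 100% = reference inhibitor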
# TCR-CD3 inh: inhibitors of human TCR-CD3 interaction, primary screen, biochemical, fluorescence, TAMRA-labeled TCR probe | inhibition, % at 9.4 µM | 0.37% of 360,000 active; in the data active means inhibition above about 19%;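 further: recombinant mutant TCR 2C K166C tagged with TAMRA read by polarization; 0% = receptor in buffer alone and 100% = receptor with positive control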
# MBD2 DNA inh: inhibitors of MBD2 binding to methylated DNA, primary screen, biochemical, TR-FRET, DNA-binding domain, human; Methyl-CpG-binding domain protein 2 (Homo sapiens), Q9UBB5; MBD2 binding to methylated oligonucleotide; inhibition, % at 4.4 µM; 0.31% of 370,000 active; in the data active means inhibition above about 13%
# Target sequence (Q9UBB5 whole entry, looked up, the tested form may be a part): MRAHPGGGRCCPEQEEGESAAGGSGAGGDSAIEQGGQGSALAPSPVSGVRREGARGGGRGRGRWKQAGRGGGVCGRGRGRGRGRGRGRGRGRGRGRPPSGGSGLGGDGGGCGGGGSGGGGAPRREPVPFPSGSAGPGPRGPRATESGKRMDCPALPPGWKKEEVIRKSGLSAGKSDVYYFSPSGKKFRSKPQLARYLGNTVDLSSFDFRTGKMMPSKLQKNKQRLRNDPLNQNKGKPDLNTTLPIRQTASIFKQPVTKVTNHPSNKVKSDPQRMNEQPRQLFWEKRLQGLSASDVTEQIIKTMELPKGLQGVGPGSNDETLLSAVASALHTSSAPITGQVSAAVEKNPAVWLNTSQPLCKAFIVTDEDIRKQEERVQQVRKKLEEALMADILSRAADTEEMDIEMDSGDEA
# Rin1-Abl PPI inh: inhibitors of Rin1-Abl protein binding, primary screen, biochemical, TR-FRET | inhibition, % at 7.35 µM | 0.4% of 360,000 active; in the data active means inhibition above about 5%, passing the limit was not always enough
# Rin1-Abl confirm: Rin1-Abl binding inhibitor retest, confirmation, biochemical, TR-FRET; shares compounds with Rin1-Abl PPI inh; purified proteins; inhibition, % at 7.35 µM; 49% of 1,300 active; AID 602124, 2011
# GFP quench: GFP fluorescence inhibitors and quenchers, artefact control for Rin1-Abl interaction inhibitor project, biochemical. shares compounds with Rin1-Abl PPI inh. inhibitors/quenchers counterscreen. inhibition, % at 6.75 µM. 8.5% of 1,300 active;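 further: ABL1-eGFP fusion protein alone without its partner RIN1-SBP; 0% = protein with vehicle and 100% = wells lacking protein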
# GFP quench dose: GFP fluorescence inhibitors and quenchers, dose response, artefact control for Rin1-Abl interaction inhibitor project, biochemical. shares compounds with Rin1-Abl PPI inh. GFP fluorescence interference/quenching counterscreen. IC50, µM. 230 tested, under 10 active; call rule not given here;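 further: ABL1-eGFP fusion protein alone without its RIN1 binding partner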
# Active calls of the source: *; · = not tested or not shown. A selection: hits, their analogues and other compounds. The true share with any hit is near 2%. Unless noted, no stated cut-off is given here; in the data, active means inhibition above about 6.5%; inactive means the rest.
SMILES,LEDGF integ inh,UHRF1 MBD2 ctr,TCR-CD3 inh,MBD2 DNA inh,Rin1-Abl PPI inh,Rin1-Abl confirm,GFP quench,others
Cc1ccc(CCNC(=O)c2ccc(NC3=NC4CS(=O)(=O)CC4S3)cc2)cc1 (stereo not drawn),2,3,-14,1,8.5*,9.3*,0,
Oc1c(CN2CCCCC2)ccc2cccnc12,-7,-6,13,-1,34*,5,4,
COC(=O)c1ccc2c(=O)n(CCCCCC(=O)NCc3ccc4c(c3)OCO4)c(=O)[nH]c2c1,3,1,-2,1,-1,·,·,
COc1cc(OC)cc(C(=O)NCC2CCCN(C(=O)c3csc(C(C)C)n3)C2)c1 (stereo not drawn),1,1,1,2,-4,·,·,
COC(=O)[C@]12C[C@H](CC(=O)NCc3cccc(C(F)(F)F)c3)C(=O)N(Cc3ccccc3)C1=C[C@H](C1CCCC1)O[C@@H]2C,-1,0,6,0,·,·,·,
O=C(COC(=O)/C=C/c1cccc(C(F)(F)F)c1)NC(=O)NCc1ccco1,4,0,6,-6,5,·,·,
Cc1ccc(S(=O)(=O)N2C[C@]3(O)C[C@@H]4C(=O)N(c5ccccc5)C(=O)[C@@H]4C[C@]3(OC(=O)Nc3cccs3)C2)cc1,6,-3,0,-1,-1,·,·,
Nc1ccc2c3c(ccc([N+](=O)[O-])c13)CC2,0,-14,-2,-21,-14,·,·,
O=c1c2ccccc2ncn1Cc1ccc(Cl)c(Cl)c1,-6,-2,6,-2,6.3*,1,-2,
O=C(CNc1nnnn1-c1ccccc1)N1CCCC1,-4,-2,·,8,·,·,·,
CCOc1ccccc1C(=O)NC(C)c1ccc(-n2ccnc2)cc1 (stereo not drawn),2,-2,-1,-1,-2,·,·,
COc1ccc(OC)c(CCNC(=O)Cc2ccc(NC3=NC4CS(=O)(=O)CC4S3)cc2)c1 (stereo not drawn),0,4,5,-4,11*,13*,-1,
C[C@@H]1CN([C@@H](C)CO)C(=O)CCCn2cc(nn2)CO[C@H]1CN(C)C(=O)Nc1cccc2ccccc12,3,-1,-3,1,·,·,·,
CCn1c(SCc2ccc(C(=O)OC)o2)nnc1-c1c[nH]c2ccccc12,2,-1,-4,-3,14*,11*,0,
CCCCN1C(=O)NC2NC(=O)NC21 (stereo not drawn),6,-7,3,-12,97*,99*,-2,GFP quench dose=>68
COc1ccc(C=O)cc1OS(=O)(=O)c1ccc(NC(C)=O)cc1,0,-3,3,-5,8.5*,1,0,
COC(=O)[C@]12C[C@H](CC(=O)N3CCN(C(=O)C4CC4)CC3)C(=O)N(Cc3cccc4ccccc34)C1=C[C@H](C(C)C)O[C@@H]2C1CC1,-2,0,·,0,·,·,·,
CCCc1nc2ccc(C(=O)OC)cn2c1Cc1ccc(C)cc1,6,22*,13,10,3,·,·,
CNC(=O)C[C@H]1C(=O)N(Cc2ccccc2)C[C@@H]1Cc1ccccc1,-1,-2,-1,2,8.2*,0,-1,
CN(CC(=O)Nc1ccccc1Cl)C(=O)CN1C(=O)C2CC=CCC2C1=O (stereo not drawn),0,-2,-9,-3,2,·,·,
O=c1onc(-c2ccc(Cl)cc2Cl)n1-c1cccnc1,-2,1,10,-7,-2,·,·,
